Compounds with a hit are over-represented: about 2.5% of the library has one in this group of screens.
ANO1 block: blocks the mouse calcium-activated chloride channel TMEM16A; Q8BHY3; HEK293 TMEM16A/YFP iodide influx fluorescence, ionomycin; normalized B-score (activity score, 25-100; higher = stronger inhibition) at 10 µM; hit rate 1.2% among 310,000;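 active means ratio plate-corrected score three or more library SD toward inhibition, starting fluorescence score within five deviations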;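 further: score derived from kinetic fluorescence span divided by baseline fluorescence per well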
TMEM16A act: mouse TMEM16A channel activation, primary screen. B-score at 10 µM. Q8BHY3. hit rate 0.3% among 340,000. HEK293 TMEM16A/YFP-H148Q/I152L, iodide quench fluorescence; stronger effect = lower value;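 active means fluorescence-ratio B-score plate-corrected deviation score at least 3 library SD below zero, with starting fluorescence score within 5 deviations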;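 further: channel opened by trigger with iodide after compound preincubation; score built on the fluorescence ratio of max minus min over baseline; more negative score means more quench and so TMEM16A activation or potentiation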
PKA-R2B act: activates the human PKA-R2B holoenzyme complex; P22694+P31323; PKA-R2B holoenzyme dissociation, Cy5-IP20 fluorescence polarization; R2B truncated from residue 108, S112A mutant; 0% DMSO only, 100% 113 µM cGMP; activation, % at 11.4 µM; hit rate 0.079% among 340,000;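 active means activation above a cutoff set at the mean over all compounds plus 3 SD, cut at about 18% in these data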;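 further: higher means more holoenzyme dissociation and a rise in polarization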
CHT block: inhibits the human high affinity choline transporter; CHT-expressing cells, membrane potential dye, choline response; stronger effect = lower value; AID 488975; hit rate 0.86% among 310,000; Q9GZV3; B-score at 10 µM;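 active means B-score over 3 SD under the library average, and starting fluorescence ratio not unusually high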;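 further: choline stimulus applied at its EC90 after an EC20 pre-addition; B-score computed on integrated fluorescence ratio after choline addition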
Target sequence (Q9GZV3 whole entry, looked up): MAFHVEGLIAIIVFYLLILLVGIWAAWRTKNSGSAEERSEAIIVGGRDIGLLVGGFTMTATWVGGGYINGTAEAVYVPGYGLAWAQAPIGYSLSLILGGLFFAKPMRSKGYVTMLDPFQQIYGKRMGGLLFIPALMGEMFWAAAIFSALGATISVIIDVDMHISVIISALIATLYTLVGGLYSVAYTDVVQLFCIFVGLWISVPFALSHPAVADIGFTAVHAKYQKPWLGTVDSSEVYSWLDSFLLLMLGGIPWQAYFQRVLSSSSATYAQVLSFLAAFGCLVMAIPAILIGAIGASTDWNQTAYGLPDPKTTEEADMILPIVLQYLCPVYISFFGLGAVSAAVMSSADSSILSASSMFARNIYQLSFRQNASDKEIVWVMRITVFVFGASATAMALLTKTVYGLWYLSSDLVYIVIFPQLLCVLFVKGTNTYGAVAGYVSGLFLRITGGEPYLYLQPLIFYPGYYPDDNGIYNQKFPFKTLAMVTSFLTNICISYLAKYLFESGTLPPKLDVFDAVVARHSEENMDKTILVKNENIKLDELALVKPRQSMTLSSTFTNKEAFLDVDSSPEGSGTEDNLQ
CHT allo act: human CHT allosteric activation; AID 488977; CHT-expressing cells, membrane potential dye, choline EC20; stronger effect = higher value; LV-AA mutant CHT in HEK293 cells; B-score at 10 µM; hit rate 0.49% among 310,000; Q9GZV3;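 active means initial fluorescence not abnormally high and integrated response B-score, plate-corrected, over 3 SD above library mean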
PKA-R1A activ: activators of PKA-R1A complex | AID 504707 | hit rate 0.083% among 340,000 | P00514+P68181 | PKA-R1A dissociation, Cy5-IP20 fluorescence polarization; scaled: DMSO 0%, 113 µM cGMP 100% | activation, % at 11.4 µM;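 active means percent activation above the mean of all tested compounds plus 3 SD, cut at about 19% in these data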;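 further: higher means more PKAc released from R1A so a rise in polarization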
TMEM16A reconf: re-confirmation of mouse TMEM16A chloride channel inhibitors; hit rate 39% among 2,300; shares compounds with ANO1 block; AID 652189; inhibition, % at 10 µM; HEK293 TMEM16A/YFP-H148Q, iodide quench fluorescence; ionomycin added to raise cell calcium;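 active means mean duplicate percent inhibition, scaled so buffer wells are 0 and the reference blocker 100, over three buffer SD above buffer mean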
TMEM16A Ca cntr: calcium mobilization counter-screen hit for TMEM16A inhibitor series. AID 652231. calcium response (% of ionomycin), % at 10 µM. hit rate 2% among 2,300. TMEM16A/YFP HEK293, Fluo4 calcium mobilization. shares compounds with ANO1 block;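 active means duplicate-averaged calcium signal over 20% of the ionomycin maximum, relative to buffer baseline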;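 further: each well's signal is peak minus trough fluorescence divided by its pre-addition baseline; 0% = buffer wells and 100% = ionomycin wells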
Parental YFP cnt: acts in parental YFP-HEK293 cells lacking TMEM16A, counter-screen; shares compounds with ANO1 block; iodide YFP quench, ionomycin; YFP ratio F(max-min)/F0 at 10 µM; 2,300 tested, under 10 active;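 active means yellow fluorescent protein signal ratio exceeding the buffer control mean by over 5 SD of those controls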;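 further: ratio is mean of duplicate wells from kinetic YFP trace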
ClC-1 rat inh: rat ClC-1 inhibition, TMEM16A specificity screen | shares compounds with ANO1 block | CHO ClC-1-YFP, iodide influx fluorescence quench; iodide control reads 0, buffer control 100 | ratio percent, % at 10 µM | 2,300 tested, under 10 active;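 active means duplicate-mean ratio percent above the mean of iodide-only control wells, which defines zero, plus 5 of their SD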;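 further: higher percent means stronger block of ClC-1 iodide influx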
Active calls of the source: *; i = inactive; / = not tested or not shown.

SMILES	ANO1 block	TMEM16A act	PKA-R2B act	CHT block	CHT allo act	PKA-R1A activ	TMEM16A reconf	TMEM16A Ca cntr	Parental YFP cnt	ClC-1 rat inh
CCC(=O)Nc1nc(-c2ccc3c(c2)CC(C)N3S(C)(=O)=O)cs1 (configuration not stated)	i	i	-9	i	i	-9	/	/	/	/
COc1ccc(NC(=O)c2cccc(S(=O)(=O)N3CCc4ccccc43)c2)cn1	25*	i	2	i	i	-8	i	i	-1.1	-16
CC1Sc2ccc(S(=O)(=O)CCC(=O)NCc3ccc(Cl)cc3)cc2NC1=O (configuration not stated)	25*	i	0	i	i	2	i	i	-1.2	-7
CCOC(=O)[C@@H]1[C@H]2COc3ccc(Br)cc3[C@@H]2N2C(=O)N(c3ccc(OC)cc3)C(=O)[C@@]12C	/	i	9	/	/	-2	/	/	/	/
CCc1ccc(C(C)NC(=O)Cn2cnc3c(=O)n(C)c(=O)n(C)c32)cc1 (configuration not stated)	25*	i	7	i	i	-6	i	i	-0.88	-2
Cc1oncc1-c1csc(-c2ccccc2)n1	100*	i	-3	i	i	-1	i	i	-0.93	-12
Cc1nn(S(=O)(=O)c2cccs2)c(C)c1Sc1ccc([N+](=O)[O-])cc1	100*	i	-5	i	i	9	44%*	i	-0.99	-20
COC(=O)c1ccc(NC(=O)c2ccc[n+]([O-])c2)cc1	i	i	-1	i	i	-8	/	/	/	/
CN1CCN(c2ccc(CNS(=O)(=O)c3ccc(Cl)cc3)cc2)CC1	i	i	-7	i	i	-5	/	/	/	/
Cc1ccc(CNC(=O)COC(=O)c2nc(-c3ccccc3)oc2C)cc1	/	i	4	/	/	7	/	/	/	/
CCC(c1nnnn1Cc1cccs1)N1CCN(C2CCCC2)CC1 (configuration not stated)	i	i	0	i	i	3	/	/	/	/
COC(=O)c1ccc(N2NC(=O)/C(=C/c3cc(OC)c(OC)c(OC)c3)C2=O)cc1	i	i	-8	i	i	2	/	/	/	/
CCOC(=O)C1=C(c2ccccc2)NC(=O)NC1c1ccc(O)c(OCC)c1 (configuration not stated)	i	i	-3	i	i	8	/	/	/	/
COc1ccc(Cl)cc1NC(=O)NCc1ccccn1	i	i	4	i	i	-3	/	/	/	/
CCCn1c(CC)nc([N+](=O)[O-])c1Sc1ccc(F)cc1	25*	i	-15	i	i	2	i	i	-0.95	-6
Cc1cc(C)c(OCC(=O)Nc2ccccc2N2CCOCC2)c(C)c1	100*	i	-13	i	i	-4	37%*	i	-0.95	-13
CCCN(CC(=O)c1cc(C)n(C)c1C)S(=O)(=O)c1cccc(C(F)(F)F)c1	100*	i	0	i	i	-5	i	i	-0.85	-6
Cc1ccc(-c2noc(CCCC(=O)NC3CCCC3)n2)cc1	25*	i	-6	i	i	-4	i	i	-1.1	-12
Cc1cccc(N2N=C(C(=O)O)CCC2=O)c1	i	i	-1	i	i	-9	/	/	/	/
COc1ccc(Br)cc1C(=O)Nc1ccccc1N1CCCC1	100*	i	1	i	i	2	24%*	i	-0.99	-14
O=C(Cc1ccc(F)cc1)NC1CCS(=O)(=O)C1 (configuration not stated)	i	i	-21	i	i	-1	/	/	/	/
CCCCn1c(SCc2ccc(C(=O)OC)o2)nc2cc(S(N)(=O)=O)ccc21	25*	i	-1	i	i	-12	18%*	i	-1.1	-13
Cc1ccc([C@H]2C[C@@H](O)[C@H](n3cc(-c4ccc(F)cc4)nn3)CN2C(=O)c2cccs2)cc1	/	/	1	/	/	10	/	/	/	/
CC1CC(C)CN(c2cc(=O)n(Cc3ccc(F)cc3)c(=O)[nH]2)C1 (configuration not stated)	100*	i	-1	i	i	-4	i	i	-1	-5
O=C(COC(=O)C1CC(O)CN1S(=O)(=O)c1ccc(Cl)cc1)c1ccccc1 (configuration not stated)	i	i	7	i	i	2	/	/	/	/
SMILES	ANO1 block	TMEM16A act	PKA-R2B act	CHT block	CHT allo act	PKA-R1A activ	TMEM16A reconf	TMEM16A Ca cntr	Parental YFP cnt	ClC-1 rat inh
CCCc1cc(C(=O)N2CCN(c3ccc(C(F)(F)F)cn3)CC2)sc1C	100*	i	-17	i	i	-15	i	i	-1.2	-6
C(=C\c1ccccc1)/CN1CCN(c2ncnc3c2oc2ccccc23)CC1	100*	i	-12	i	i	-2	34%*	i	-1	-22
O=C(NCc1ccc(Cl)cc1Cl)c1ccccn1	25*	i	-2	i	i	-4	i	i	-1.1	-11
Cc1cc(=O)[nH]c(N2CCN(C(=O)c3ccco3)CC2)n1	i	i	3	i	i	3	/	/	/	/
Fc1ccc(COc2ccccc2C(=S)N2CCCC2)cc1	i	i	-11	i	i	2	/	/	/	/
Cc1ccc(Sc2ncccc2COC(=O)Nc2c(C)cccc2C)cc1	100*	i	3	i	i	2	i	i	-0.96	-14
COc1ccc(COC(=O)c2ccc(Cl)c(S(=O)(=O)N3CC(C)OC(C)C3)c2)cc1 (configuration not stated)	25*	i	6	i	i	-9	16%*	i	-1	-7
O=c1c(C=NCCN2CCNCC2)c(-c2ccccc2)[nH]n1-c1ccc([N+](=O)[O-])cc1	i	/	/	i	i	/	/	/	/	/
Cc1cc(OCC(=O)N2CCOCC2)ccc1[N+](=O)[O-]	i	i	9	i	i	-4	/	/	/	/
O=C(N/N=C/c1ccc(OC(=O)c2ccco2)cc1)c1ccc[n+]([O-])c1	i	i	-2	i	i	9	/	/	/	/

Compound activity as filed in PubChem BioAssay.
